Structures can show the parent of a compound that is named as a salt. ± gives the standard deviation of the averaged measurements.

This assay concerns ES2. Put plainly: cell viability relative to DMSO control (MTS) (fraction of DMSO control); higher = more viable cells / less growth inhibition. As to conditions: 10 µM; 48 h. An outline of the steps:
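TOV-21G and ES2 clear cell carcinoma cells were plated in 96-well plates at 5000 cells per well, grown for 24 h, and then exposed to a 367-compound […] library at a final concentration of 10 µM, with vehicle alone in control wells. An MTS assay (CellTiter 96 AQueous One Solution) was read 48 h later according to the manufacturer's protocol. Viability is reported as a fraction of the vehicle control.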
For `COc1nccc(-c2c(-c3ccc(F)cc3)ncn2C2CCC(O)CC2)n1` (stereo unspecified), the cell viability was 1.14. Under `Oc1c2ccccc2c2c3c(cccc13)N=N2` stands 0.721 ± 0.32; under `CO[C@H]1C[C@@H]2CC[C@@H](C)[C@@](O)(O2)C(=O)C(=O)N2CCCC[C@H]2C(=O)O[C@H]([C@H](C)C[C@@H]2CC[C@@H](OC(=O)C(C)(CO)CO)[C@H](OC)C2)CC(=O)[C@H](C)/C=C(\C)[C@@H](O)[C@@H](OC)C(=O)[C@H](C)C[C@H](C)/C=C/C=C/C=C/1C` [temsirolimus], 0.824; under `CN(C)CC(=O)Nc1ccc2[nH]c(=O)c3ccccc3c2c1`, 0.788. In the case of `CC[C@@]1(O)C[C@H](O[C@H]2C[C@H](N(C)C)[C@H](O[C@H]3C[C@H](O)[C@H](O[C@H]4CCC(=O)[C@H](C)O4)[C@H](C)O3)[C@H](C)O2)c2c(cc3c(c2O)C(=O)c2c(O)cccc2C3=O)[C@H]1C(=O)OC` [Aclarubicin], the cell viability is 0.6. Turning to `C[n+]1ccc(-c2c3nc(c(-c4cc[n+](C)cc4)c4ccc([nH]4)c(-c4cc[n+](C)cc4)c4ccc([nH]4)c(-c4cc[n+](C)cc4)c4nc2C=C4)C=C3)cc1`, the cell viability came out at 0.933. `CC(C)(C)c1nc2c3cc[nH]c(=O)c3c3cc(F)ccc3c2[nH]1` [JAK Inhibitor I] had a cell viability of 0.561.

Molecule `O=CN1CCN(c2ccc(/C=C3\C(=O)Nc4ccccc43)cc2)CC1` registered a cell viability of 1.13. Under `CC(C)[C@H](CO)Nc1nc(Nc2cccc(Cl)c2)c2ncn(C(C)C)c2n1` [Purvalanol A] stands 0.815; under `O=[N+]([O-])c1ccc(-c2nc(-c3ccc(F)cc3)c(-c3ccncc3)[nH]2)cc1`, 0.835.

Molecule `CC/C(=C(\c1ccccc1)c1ccc(OCCN(C)C)cc1)c1ccccc1` [Tamoxifen, citrate] had a cell viability of 1.34.

For `NC(=O)c1cccc2cn(-c3ccc([C@@H]4CCCNC4)cc3)nc12` [MK-4827 (Niraparib)], the cell viability amounted to 0.61. For `COc1cc2ncnc(Nc3ccc(NC(=O)c4ccccc4)cc3)c2cc1OC` [Aurora kinase inhibitor II], the cell viability was found to be 1.09. The result for `N#C/C(=C\c1ccc(O)c(O)c1)C(=O)NCc1ccccc1` reads 0.891 ± 0.39; that for `O=C(Nc1cccc(Nc2nccc(Nc3cccc(C(F)(F)F)c3)n2)c1)C1CC1` [Aurora kinase inhibitor III], 0.94; that for `O=C(O)c1ccccc1Nc1ccccc1` [N-phenylanthranilic acid], 1.02.

`Cc1cc(C=C2C(=O)C=CC2=O)cc(C)c1O` came in with a cell viability of 0.801. The result for `C[C@]1(O)C[C@@H](c2nc(-c3ccc4ccc(-c5ccccc5)nc4c3)c3c(N)nccn32)C1` reads 0.62. The result for `NC(=O)c1ccc(I)c([N+](=O)[O-])c1` [BSI-201 (Iniparib)] reads 0.778; that for `CC(C)(C)NC(=O)[C@H]1CC[C@H]2[C@@H]3CC[C@H]4NC(=O)C=C[C@]4(C)[C@H]3CC[C@]12C` [Finasteride], 1.3.

The molecule `COc1cc2/c(=N/c3ccc(Br)cc3F)nc[nH]c2cc1OCC1CCN(C)CC1` [Vandetanib] came in with a cell viability of 0.577. `Nc1nc(Nc2ccc(S(N)(=O)=O)cc2)nn1C(=S)Nc1c(F)cccc1F` [Cdk1/2 inhibitor III] showed a cell viability of 0.687. In the case of `CCCCOc1cc(CC2CNC(=O)N2)ccc1OC` (stereo unspecified), the cell viability was 0.901.

Consider `CC(C)CC(NC(=O)CNC(=O)OCc1ccccc1)C(=O)NC(Cc1ccccc1)C(=O)CCl` (stereo unspecified), for which the cell viability was 0.398.

In turn, `O=Nc1c(-c2c(O)[nH]c3cc(Br)ccc23)[nH]c2ccccc12` [GSK-3 inhibitor IX] came in with a cell viability of 0.643.

`CO[C@H]1C[C@@H]2CC[C@@H](C)[C@@](O)(O2)C(=O)C(=O)N2CCCC[C@H]2C(=O)O[C@H]([C@H](C)C[C@@H]2CC[C@@H](OCCO)[C@H](OC)C2)CC(=O)[C@H](C)/C=C(\C)[C@@H](O)[C@@H](OC)C(=O)[C@H](C)C[C@H](C)/C=C/C=C/C=C/1C` [everolimus] returned a cell viability of 1.02. The molecule `Clc1ccccc1CNCC1CCC(CNCc2ccccc2Cl)CC1` (stereo unspecified) showed a cell viability of 0.789. Under `CNC(=O)c1ccc(N2C(=S)N(c3ccc(C#N)c(C(F)(F)F)c3)C(=O)C2(C)C)cc1F` stands 1.14; under `CC[C@H](C)C(=O)O[C@H]1C[C@@H](C)C=C2C=C[C@H](C)[C@H](CC[C@@H]3C[C@@H](O)CC(=O)O3)[C@H]21` [Lovastatin], 0.595. The result for `CC(=O)O[C@H]1C(=O)[C@@]2(C)[C@H]([C@H](OC(=O)c3ccccc3)[C@]3(O)C[C@H](OC(=O)[C@H](O)[C@@H](NC(=O)c4ccccc4)c4ccccc4)C(C)=C1C3(C)C)[C@]1(OC(C)=O)CO[C@@H]1C[C@@H]2O` [Paclitaxel] reads 0.467; that for `O=C(Nc1cccc(NC(=O)c2cccc(O)c2O)c1)c1cccc(O)c1O`, 0.614.

Turning to `CN(C)S(=O)(=O)c1ccc2c(c1)/C(=C/c1cc3c([nH]1)CCCC3)C(=O)N2`, the cell viability worked out at 1.03. `C[C@@H]1C[C@H]2O[C@@H]2/C=C\C=C\C(=O)Cc2c(Cl)c(O)cc(O)c2C(=O)O1` [radicicol]: the cell viability came to 0.409. The result for `CC[n+]1c(/C=C/N(C)c2ccccc2)n(-c2ccccc2)c2ccc(-c3nc4ccccc4s3)cc21` [Akt Inhibitor IV] reads 0.308; that for `NNCCc1ccccc1` [Phenelzine], 1.13. Under `CC[C@]1(O)C[C@@H]2CN(CCc3c([nH]c4ccccc34)[C@@](C(=O)OC)(c3cc4c(cc3OC)N(C)[C@H]3[C@@](O)(C(=O)OC)[C@H](OC(C)=O)[C@]5(CC)C=CCN6CC[C@]43[C@@H]65)C2)C1` [Vinblastine sulfate] stands 0.52.

The values are drawn from the supplement of paper PMC12669797.
